Eya2 inh: qHTS Assay for Inhibitors of the Phosphatase Activity of Eya2 | recombinant Eya2, OMFP fluorescence dephosphorylation (OMFP is methylfluorescein phosphate) | Potency, µM (top dose mostly 76.9 µM), for the others: at the highest dose activity, negative = inhibition, hits mostly inhibitors | 330,000 compounds, 0.006% hits | AID 488837, 2010; further: potency means the concentration at half of the fitted maximal effect; on the % scale 0 is the no-effect control and ±100 the full control effect
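Eya2 (0.2 uM) preincubated 10 min at ambient with compound, then OMFP substrate added at 50 uM; 10 min reaction in 50 mM HEPES pH 7.5, 50 mM NaCl, 5 uM MgCl2, 0.05% BSA, 1 mM DTT. Fluorescence read at Ex 485/Em 525 nm.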
USP2a inh: qHTS Assay for Inhibitors of Ubiquitin-specific Protease USP2a Using CHOP2 as the Reporter | Potency, µM (series often up to 38.3 µM), without a hit: at the top dose activity change, negative = inhibition, hits mostly inhibitors | 330,000 compounds, 0.01% hits | USP2 core, Ub-CHOP2 coupled fluorogenic reporter, 485/531 | Ubiquitin carboxyl-terminal hydrolase 2 (Homo sapiens), O75604;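 further: potency means the concentration at half of the fitted maximal effect; plate controls were DMSO wells for no effect and full inhibition by NEM control for full effect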
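USP2 core (10nM final) preincubated 30min RT with compound in 20mM Tris-HCl pH 8.0, 2mM CaCl2, 2mM beta-mercaptoethanol, 0.05% CHAPS; 25nM Ub-CHOP2 plus 25nM reporter substrate added, fluorescence (Ex485/Em531) read after 60min.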
D1 PAM: Potentiators of Human D1 Dopamine Receptor: qHTS; 360,000 compounds, 0.036% hits; potentiation, % at 10 µM; HEK293 TREx D1 cells, calcium flux, dopamine EC20 potentiation; in the data active means potentiation above about 30%; further: 0% is about no effect
Target sequence (P21728 whole entry, looked up): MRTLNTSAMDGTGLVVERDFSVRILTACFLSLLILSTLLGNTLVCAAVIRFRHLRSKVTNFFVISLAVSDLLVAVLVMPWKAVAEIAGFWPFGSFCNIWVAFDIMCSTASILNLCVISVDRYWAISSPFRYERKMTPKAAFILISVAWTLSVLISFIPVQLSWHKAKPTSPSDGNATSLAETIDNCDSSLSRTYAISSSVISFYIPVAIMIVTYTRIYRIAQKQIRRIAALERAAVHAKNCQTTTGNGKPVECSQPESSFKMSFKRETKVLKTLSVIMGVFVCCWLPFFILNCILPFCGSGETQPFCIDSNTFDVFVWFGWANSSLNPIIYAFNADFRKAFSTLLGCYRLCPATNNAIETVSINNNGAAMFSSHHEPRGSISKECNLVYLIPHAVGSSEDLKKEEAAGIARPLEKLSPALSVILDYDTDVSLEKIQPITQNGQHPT
D1 antagonist: Antagonist of Human D 1 Dopamine Receptor: qHTS. D(1A) dopamine receptor (Homo sapiens), P21728. activity change, negative = inhibition, % at 10 µM. AID 504652, 2011. HEK293 TREx D1 cells, calcium flux, dopamine EC80; hits give low values. 360,000 compounds, 3.2% hits; in the data active means activity change below about -30%; further: on the % scale 0 is the no-effect control and ±100 the full control effect
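Inducible Hek293 Trex D1 cells (tetracycline, overnight, 30 C). Calcium dye 30–90 min RT. Antagonist mode: EC80 dopamine added after 180 s compound read.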
GALK inhibitor: qHTS Assay for Inhibitors of Human Galactokinase (GALK). P51570. Purified GALK, Kinase-Glo residual ATP luminescence. Potency, µM (titrated, usually from 57.5 µM), for inactives: at the highest dose activity change, negative = inhibition, actives largely listed as inhibitors. 270,000 compounds, 0.007% hits; further: potency means the concentration at half of the fitted maximal effect; on the % scale 0 is the no-effect control and ±100 the full control effect
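Quantitative HTS: GALK 5 nM, ATP 35 uM, galactose 100 uM, 1 h room temperature, then luciferase-based ATP detection.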
D1 agonist: Allosteric Agonists of the Human D1 Dopamine Receptor: qHTS | activation, % at 2 µM | HEK293 T-REx D1 cells, calcium flux, agonist mode | D(1A) dopamine receptor (Homo sapiens), P21728 | 360,000 compounds, 1% hits | AID 504660, 2011; in the data active means activation above about 30%; further: 0% is about no effect
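Inducible HEK293 T-REx D1 cells, force-coupled to calcium signalling, were plated at 4000 cells/well with tetracycline and held overnight at 30 C. After no-wash calcium dye loading, compound-evoked calcium rise over 180 s flagged agonists.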
Starred values were filed as active, the others as inactive; ? = inconclusive; / = not tested or not shown; ! = a repeat was not active. Compounds with a hit are over-represented: about 3.9% of the library has one in this group of screens. Unless noted, the call rests on the fitted dose curve; in most records, active means well fitted inhibition curve with a large enough effect; inconclusive means small, poorly fitted or top-dose-only effect, or effect the other way; inactive means flat fitted curve, though single readings scatter.

SMILES	Eya2 inh	USP2a inh	D1 PAM	D1 antagonist	GALK inhibitor	D1 agonist
COc1cc(NC(=O)c2cccc([N+](=O)[O-])c2C)ccc1NC(=O)c1ccco1	-1%	-2%	-2	-36*	1%	0
COc1ccc(Cn2ccc3nc(C)c(C(=O)NCc4cccc(OC)c4)cc3c2=O)cc1	/	/	2	-9	/	0
CCOC(=O)N1CCN(C(=O)CN(Cc2ccc(Cl)cc2)S(=O)(=O)c2ccccc2)CC1	-6%	2%	-1	-39*	1%	3
COc1ccc(N2CC(C(=O)OCC(=O)Nc3cccc(C)c3)CC2=O)cc1 (stereo not drawn)	11%	4%	8	-31*	2%	2
CCc1ccc(NC(=O)CC(NCc2cccnc2)C(=O)O)cc1 (stereo not drawn)	/	/	-2	5	/	1
Cn1cc(S(=O)(=O)N2CCCC2)cc1C(=O)Nc1ccc(C(F)(F)F)cc1	/	/	-2	0	/	33*
CN(C)c1cccc(C(=O)Nc2nc3ccc(S(=O)(=O)N4CCCC4)cc3s2)c1	/	/	-1	-27	/	2
O=C(N/N=C/c1ccc(Cl)cc1Cl)c1ccncc1	-8%	2%	-2	2	6%	2
CCOc1ccccc1N(C)C(=O)Cn1cnc2sc(C)c(S(=O)(=O)N3CCC(C)CC3)c2c1=O	/	/	4	-4	/	5
CCCCCn1c(=O)[nH]c2cc(C(=O)NCc3ccccn3)ccc2c1=O	-23%	0%	-4	-9	1%	2
CCOc1ccc2oc(C(=O)OCC(=O)NC3CCCCC3)c(C)c2c1	-19%	0%	-6	-12	/	5
CCOc1ccc(-n2c(=O)c3c(C)c(C)sc3n(Cc3cc(=O)n4cc(Cl)ccc4n3)c2=O)cc1	/	/	1	-42*	/	-1
Cc1ccc(CN2C(=O)CSC2c2ccc(F)cc2)cc1 (stereo not drawn)	-3%	1%	4	-39*	0%	6
COc1ccc(-c2ccc(NS(=O)(=O)c3cc(C)c(C)cc3C)cc2)nn1	/	/	5	15	/	2
Cc1ccc2c(=O)cc(C(=O)Nc3ccc(S(=O)(=O)N4CCC(C)CC4)cc3)oc2c1C	/	/	0	-2	/	0
CCCN1C(=O)/C(=C/c2c(NCCCOCC)nc3c(C)cccn3c2=O)SC1=S	15%	0%	6	12	0%	0
CC1C(=O)N2CCCc3cc(S(=O)(=O)N4CCN(c5cccc(Cl)c5)CC4)cc1c32 (stereo not drawn)	20%	1%	-7	-2	/	1
O=C(c1cccs1)c1ccc(-c2cccs2)s1	-3%	-7%	-2	-38*	19%	70*
Cc1ccccc1CNC(=O)C1CCN(c2nnc(-n3c(C)ccc3C)s2)CC1	/	/	-1	-7	/	-2
CCCCOc1ccc(C(=O)NCC2(c3ccccc3)CCOCC2)cc1	-21%	-5%	-4	-40*	0%	12
CC(=O)c1ccc(N2CCN(S(=O)(=O)c3ccc4c5c3CC(=O)N5CC(C)S4)CC2)cc1 (stereo not drawn)	2%	2%	-13	-57*	-3%	7
O=C(NCc1cccc(F)c1)c1ccc(CS(=O)c2ccccc2Cl)o1 (stereo not drawn)	/	/	-5	-12	/	7
O=C(Cn1c(=O)nc(-c2ccccc2)c2cc(Cl)ccc21)NCCCc1ccccc1	/	/	-1	4	/	1
Cc1ccc(/C=C/C(=O)N2CCN(c3ncccn3)CC2)o1	10%	2%	-5	-43*	0%	2
O=C1/C(=C/c2ccccc2)CCCc2ccccc21	10%	0%	-3	-11	-2%	2
Cc1ccc(C(=O)Nc2ccc(Oc3cccc(C(F)(F)F)c3)nc2)cc1	?	3%	3	-31*	2%	30
COCCCNC(=O)CCc1c(C)nc2c(-c3ccc(F)cc3)c(C)nn2c1C	-12%	2%	-13	-34*	-2%	2
CCCCn1c(N)c(N(CC(C)C)C(=O)c2oc3ccc(OCC)cc3c2C)c(=O)[nH]c1=O	4%	1%	-3	1	-7%	2

Screens: PubChem BioAssay, National Center for Advancing Translational Sciences (NCATS)
